Columns and labels:
Type in all cases: functional
[1] = system: Plasmodium falciparum; assay: GSK_TCMDC: Inhibition of Plasmodium falciparum 3D7 in whole red blood cells, using parasite LDH activity as an index of growth. Test compounds present at 2uM
[2] = system: Plasmodium falciparum; assay: GSK_TCMDC: Inhibition of Plasmodium falciparum Dd2 in whole red blood cells, using parasite LDH activity as an index of growth. Test compounds present at 2uM
[3] = system: HepG2; assay: GSK_TCMDC: Percent inhibition of human HepG2 cell line. Test compounds present at 10uM.

CCNc1cc(C(=O)N[C@@H](Cc2ccc(Cl)cc2)[C@H](O)CNC2CCCCC2)cc(N2CCCCS2(=O)=O)c1.Cl
Inhibition [1]: 98% | Inhibition [2]: 99% | Inhibition [3]: 6%

CCCCCCCC1=NN2C(=N)C(=Cc3cc(Br)c(OCc4ccc(F)cc4)c(OCC)c3)C(=O)N=C2S1
Inhibition [1]: 95% | Inhibition [2]: 0% | Inhibition [3]: 4%

CCC(CC)(CCC#N)CN(C[C@@H](O)[C@H](Cc1ccccc1)NC(=O)OC(C)(C)C)S(=O)(=O)c1ccc(OC)cc1
Inhibition [1]: 82% | Inhibition [2]: 66% | Inhibition [3]: 0%

Cl.Nc1nc(N)c2c(Cl)c(N(Cc3ccccc3)Cc3ccccc3)ccc2n1
Inhibition [1]: 96% | Inhibition [2]: 2% | Inhibition [3]: 66%

COc1ccc(S(=O)(=O)NC2CCN(c3ccc(C(F)(F)F)cc3NC(=O)OCC(C)C)CC2)cc1
Inhibition [1]: 85% | Inhibition [2]: 13% | Inhibition [3]: 19%

CN1CCN(CC(=O)Nc2cccc(-c3cccc(-c4nc5ccccc5[nH]4)c3)c2)CC1
Inhibition [1]: 90% | Inhibition [2]: 27% | Inhibition [3]: 11%

O=C(NC1CCN(Cc2ccccc2)CC1)c1ccc(-c2nc3cc(Cl)c(F)cc3[nH]2)cc1
Inhibition [1]: 100% | Inhibition [2]: 100% | Inhibition [3]: 13%

CN(C)CCNC(=O)NC1CN(c2ncnc3cc(-c4ccccc4)sc23)C1.O=C(O)C(F)(F)F
Inhibition [1]: 100% | Inhibition [2]: 39% | Inhibition [3]: 7%

Clc1ccc(CNCC2CCN(CC3CCCCC3)CC2)cc1Cl
Inhibition [1]: 92% | Inhibition [2]: 6% | Inhibition [3]: 18%

Oc1cc(Nc2ccnc3cc(-c4ccc(CN5CCCCC5)o4)c(Cl)cc23)c(Cl)cc1F
Inhibition [1]: 100% | Inhibition [2]: 64% | Inhibition [3]: 0%
